Source: PubChem BioAssay AID1159580 (chemical genetic matrix, 2015)
Among all 5,500 compounds or so, about 2,000 (36%) were called active. Inconclusive results (about 18%) are left out. Cut-off read from the data, not from the text of the source: active = normalized growth mostly below about 0.91 (no sharp cut-off); inconclusive = no clear call, values can overlap the other calls; inactive = mostly above about 0.92. Some of the results follow.

Test: chemical genetic growth profiling, strain panel (AID 1159580);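 note: tested at 20 µM; growth read once vehicle control cultures reached saturation at 30 °C; 1 = growth at the plate median or of vehicle wells; lower values mean less growth of the strain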
Settings: S. cerevisiae deletion strains, growth OD

Measured: normalized growth

O=C(c1cc2c(s1)-c1ccccc1CC2)N1CCN(Cc2ccccc2)CC1
inactive: locus YAR019C, strain CDC15, stronger effect = lower value 1 | locus YBL105C, strain PKC1, stronger effect = lower value 1 | locus YBR135W, strain CKS1, stronger effect = lower value 0.996 | locus YBR136W, strain MEC1, stronger effect = lower value 0.999 | locus YBR160W, strain CDC28, stronger effect = lower value 0.998 | locus YDL017W, strain CDC7, stronger effect = lower value 1 | locus YDL028C, strain MPS1, stronger effect = lower value 0.999 | locus YDL101C, strain DUN1, stronger effect = lower value 0.999 | locus YDL108W, strain KIN28, stronger effect = lower value 0.998 | locus YDL132W, strain cdc53, stronger effect = lower value 0.993 | locus YDL214C, strain PRR2, stronger effect = lower value 0.965 | locus YDR052C, strain DBF4, stronger effect = lower value 1 | locus YDR054C, strain cdc34, stronger effect = lower value 0.99 | locus YDR226W, strain ADK1, stronger effect = lower value 1 | locus YDR477W, strain SNF1, stronger effect = lower value 0.982 | locus YER123W, strain YCK3, stronger effect = lower value 0.929 | locus YER133W, strain GLC7, stronger effect = lower value 0.985 | locus YFL009W, strain cdc4, stronger effect = lower value 1.01 | locus YFL029C, strain CAK1, stronger effect = lower value 1 | locus YFR003C, strain YPI1, stronger effect = lower value 0.998 | locus YFR019W, strain FAB1, stronger effect = lower value 0.941 | locus YFR028C, strain CDC14, stronger effect = lower value 0.996 | locus YGR040W, strain KSS1, stronger effect = lower value 0.962 | locus YGR052W, strain FMP48, stronger effect = lower value 1.1 | locus YGR092W, strain DBF2, stronger effect = lower value 0.988 | locus YHR030C, strain SLT2, stronger effect = lower value 1 | locus YHR079C, strain IRE1, stronger effect = lower value 0.971 | locus YHR082C, strain KSP1, stronger effect = lower value 1.04 | locus YHR205W, strain SCH9, stronger effect = lower value 0.94 | locus YIL147C, strain SLN1, stronger effect = lower value 1 | locus YJL095W, strain BCK1, stronger effect = lower value 0.974 | locus YJL128C, strain PBS2, stronger effect = lower value 0.974 | locus YJL157C, strain FAR1, stronger effect = lower value 0.976 | locus YJR016C, strain ILV3, stronger effect = lower value 0.988 | locus YJR066W, strain TOR1 (second series), stronger effect = lower value 0.958 | locus YJR066W, strain TOR1, stronger effect = lower value 1.07 | locus YKL048C, strain ELM1, stronger effect = lower value 0.984 | locus YKL067W, strain YNK1, stronger effect = lower value 0.955 | locus YKL101W, strain HSL1, stronger effect = lower value 0.984 | locus YKL193C, strain SDS22, stronger effect = lower value 1 | locus YKL203C, strain TOR2, stronger effect = lower value 1.01 | locus YLR113W, strain HOG1, stronger effect = lower value 0.96 | locus YLR133W, strain CKI1, stronger effect = lower value 0.971 | locus YLR403W, strain SFP1, stronger effect = lower value 0.966 | locus YML070W, strain DAK1, stronger effect = lower value 0.953 | locus YMR001C, strain CDC5, stronger effect = lower value 1 | locus YMR205C, strain PFK2 (second series), stronger effect = lower value 0.981 | locus YMR277W, strain FCP1, stronger effect = lower value 1.01 | locus YNL006W, strain LST8, stronger effect = lower value 1.02 | locus YNL020C, strain ARK1, stronger effect = lower value 0.982 | locus YNL161W, strain CBK1, stronger effect = lower value 1 | locus YNL183C, strain NPR1, stronger effect = lower value 0.984 | locus YNL207W, strain RIO2, stronger effect = lower value 1 | locus YNL222W, strain SSU72, stronger effect = lower value 1.01 | locus YNL307C, strain MCK1 (second series), stronger effect = lower value 0.963 | locus YOL078W, strain AVO1, stronger effect = lower value 1.01 | locus YOL136C, strain PFK27, stronger effect = lower value 0.964 | locus YOR061W, strain CKA2, stronger effect = lower value 1 | locus YOR119C, strain RIO1, stronger effect = lower value 1.1 | locus YOR231W, strain MKK1, stronger effect = lower value 0.981 | locus YOR329C, strain SCD5, stronger effect = lower value 1.01 | locus YPL031C, strain PHO85, stronger effect = lower value 0.981 | locus YPL153C, strain RAD53, stronger effect = lower value 0.975 | locus YPL204W, strain HRR25, stronger effect = lower value 0.951 | locus YPL209C, strain IPL1, stronger effect = lower value 1.01 | locus YPL256C, strain CLN2, stronger effect = lower value 0.958 | locus YPR025C, strain CCL1, stronger effect = lower value 1 | locus YPR106W, strain ISR1, stronger effect = lower value 0.996 | locus YPR111W, strain DBF20, stronger effect = lower value 0.977 | strain NNK1, stronger effect = lower value 0.998 | strain TSCII, stronger effect = lower value 1
